The list is not random: actives were taken first. Their share in the collection is about 10%.
RORg inh: ROR gamma (mouse) transcription inhibition | P51450 | Drosophila S2 Gal4-RORgamma UAS-luciferase reporter, 20 h | Potency, µM (top dose mostly 53.6 µM), inactives show at the highest dose activity change, negative = inhibition, actives largely listed as inhibitors | 5.4% of 310,000 active | AID 2551; note: % is set by controls: 0 for no effect and ±100 for the full control effect; nearly all actives have a fitted effect of over 60% in size
Target sequence (P51450 whole entry, looked up, the tested form may be a part): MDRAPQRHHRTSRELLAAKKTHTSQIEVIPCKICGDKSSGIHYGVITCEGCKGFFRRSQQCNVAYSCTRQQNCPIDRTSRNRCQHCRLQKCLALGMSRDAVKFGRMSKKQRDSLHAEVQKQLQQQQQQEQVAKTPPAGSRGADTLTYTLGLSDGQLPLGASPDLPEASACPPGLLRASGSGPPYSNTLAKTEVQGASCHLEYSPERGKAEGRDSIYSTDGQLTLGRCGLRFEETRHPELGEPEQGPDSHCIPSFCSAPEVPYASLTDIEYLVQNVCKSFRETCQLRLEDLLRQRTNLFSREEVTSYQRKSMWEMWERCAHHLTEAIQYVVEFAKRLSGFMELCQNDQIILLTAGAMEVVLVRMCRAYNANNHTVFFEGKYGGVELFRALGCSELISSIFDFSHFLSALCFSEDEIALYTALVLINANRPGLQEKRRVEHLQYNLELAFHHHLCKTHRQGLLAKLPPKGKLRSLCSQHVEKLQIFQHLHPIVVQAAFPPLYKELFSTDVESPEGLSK
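Luminescence from a UAS-regulated Photinus luciferase reporter in stably transfected Drosophila Schneider cells is measured; decreased signal marks ROR gamma inhibition. Fusion expression is induced by 700 uM copper sulfate for 20 hr.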
SW480 rerep: DNA re-replication induction in SW480 cells. 1.8% of 340,000 active. Potency, µM (titrated, usually from 46.1 µM), without a hit: at the highest dose re-replication activation, hits mostly activators. SW480 DNA re-replication, Hoechst DNA content imaging, 48 h. AID 624297; note: % of control where 0% means no effect; nearly all actives have a fitted effect of over 55% in size
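Image-based read-out: total Hoechst fluorescence of nuclei (405 nm excitation, 500-530 nm emission), with hits raising the fraction of high-intensity nuclei. SW480 colon cells incubated 48 hr with compounds at 37 C.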
ELG1 repair inh: ELG1-dependent DNA repair inhibition; HEK293T ELG1-luciferase reporter, luminescence, 16 h; DNA damage induced by 5-fluorouridine; Potency, µM (doses to about 46.1 µM), without a hit: at the top dose activity change, negative = inhibition, actives largely listed as inhibitors; 2.3% of 330,000 active; note: % is set by controls: 0 for no effect and ±100 for the full control effect; nearly all actives have a fitted effect of over 55% in size
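Step one: seed 2,000 cells per well. Step two: pin-transfer compound or DMSO alongside 5-fluorouridine. Step three: incubate 16 hr, 37 °C, 5% CO2. Step four: add ONE-Glo, wait 30 min, read luminescence.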
Gal4-VP16 FLuc: inhibits Gal4-VP16 luciferase reporter, ROR gamma counter-screen; Drosophila S2 Gal4-VP16 UAS-luciferase, luminescence, 20 h; 3.5% of 310,000 active; Potency, µM (series often up to 53.6 µM), for inactives: at the highest dose activity, negative = inhibition, hits mostly inhibitors; AID 2546;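 note: Gal4-VP16 expression switched on by copper sulfate through the metallothionein promoter; % is set by controls: 0 for no effect and ±100 for the full control effect; nearly all actives have a fitted effect of over 50% in size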
MCF10A rereplic: DNA re-replication induction in MCF 10a cells; MCF 10A DNA re-replication, Hoechst nuclear intensity, 48 h; Potency, µM (series often up to 46.1 µM), inactives show top-dose activity, positive = re-replication, most hits filed as activators; 2.9% of 350,000 active; note: % of control where 0% means no effect; nearly all actives have a fitted effect of over 50% in size
* marks the source's active call; other numbers are inactive results; ? = inconclusive; nt = not tested or not shown. Calls come from the whole dose curve; as a rule, active = well fitted curve in the direction sought with a large enough effect; inconclusive = small, poorly fitted or top-dose-only effect, or another doubt; inactive = no such curve, though single readings can be large; an effect the other way counts as inactive or inconclusive. Potency is the fitted concentration of half-maximal effect.

SMILES	RORg inh	SW480 rerep	ELG1 repair inh	Gal4-VP16 FLuc	MCF10A rereplic
CNC(=S)N/N=C(\C)c1ccc(Cl)c(Cl)c1	2.8µM*	-21%	17%	7.1µM*	0%
O=C(Cn1nnc(-c2ccccc2)n1)N/N=C/c1cccc([N+](=O)[O-])c1	?	-4%	0%	7%	-24%
Cn1c2c(c(=O)n(C)c1=O)C(CC(=O)Nc1ccc(F)cc1)C(=O)N2 (configuration not stated)	38%	-7%	23%	8%	-8%
Cc1ccc2sc(-c3ccc(NC(=O)c4cc(-n5cnnc5)ccc4Cl)cc3)nc2c1	?	15µM*	?	?	2.6µM*
CSc1nc2ccccc2cc1/C=C(\C#N)c1ccccc1	-16%	?	-12%	1%	13µM*
Cc1ccc(-c2cc(-c3cccs3)[nH]n2)c(O)c1	11µM*	1%	?	?	8%
CN(Cc1ccccc1)S(=O)(=O)c1cccc2cccnc12	27%	-22%	-14%	0%	0%
Cc1cc(N/N=C/c2ccccc2O)c2ccccc2n1	-14%	?	-6%	-25%	12µM*
O=C(CN1CCOCC1)Nc1ncc(Br)cc1Br	17%	5%	1%	7%	4%
CCOC(=O)N1CCN(C(=O)C2CCN(Cc3cccc(OCc4ccccc4)c3)CC2)CC1	10%	3%	-1%	0%	13%
Cc1ccc(F)c(NC(=S)Nc2cccc3ccccc23)c1	11µM*	nt	-11%	?	nt
Cc1nnc(NS(=O)(=O)c2ccc(Br)cc2)s1	-10%	2%	-7%	2%	-1%
O=C(CC(=O)c1ccccc1)Nc1ccc([N+](=O)[O-])cc1	nt	5%	nt	nt	17%
Cc1ccccc1/C=c1\s/c(=C\C(=O)C(C)(C)C)[nH]c1=O	?	?	?	0.89µM*	16µM*
COc1ccc2[nH]c3c(c2c1)CCNC3=O	13%	-8%	nt	-7%	6%
COc1ccc2nc(NC(=O)CS(=O)(=O)c3ccc(C)cc3)sc2c1	35%	-5%	10%	-20%	1%
CC(C)C(=O)NC(=S)/C=C1/N(C)c2ccccc2C1(C)C	3.5µM*	0%	?	4µM*	8%
N#Cc1c(C(F)(F)F)cc(-c2ccccc2)nc1SCC(=O)Nc1sc2c(c1C#N)CCC2	-11%	-4%	-21%	0%	1%
Cn1c(/C=C/c2ccc(Br)cc2)c([N+](=O)[O-])c(=O)n(C)c1=O	11µM*	?	?	-20%	21µM*
Cc1ccc(S(=O)(=O)Nc2ccc3cc([N+](=O)[O-])ccc3c2[N+](=O)[O-])cc1	nt	-1%	nt	nt	?
O=C(Oc1c(CN2CCOCC2)cc(Cl)c2cccnc12)c1ccc(F)cc1	-5%	?	?	-15%	3.3µM*
CCn1c(SCC(=O)Nc2ccccc2)nc2nc3c(cc2c1=O)COC(C)(C)C3	-25%	2%	10µM*	2%	-2%
COc1cc(/C=C/C(=O)OCC(=O)NNC(=O)c2cc(Cl)ccc2OC)ccc1O	nt	-14%	?	nt	-1%
COc1cc(NC(=O)c2cccs2)c(OC)cc1NC(=O)CCC(=O)Nc1ccc2ncccc2c1	?	?	15µM*	?	21µM*
Cn1nnc(NC(=S)NC(=O)c2cccc3c(Br)cccc23)n1	0.89µM*	-7%	-16%	2.8µM*	-43%
CCNC(=S)N(CCc1c(C)[nH]c2ccc(C)cc12)Cc1cccs1	7.1µM*	4%	?	?	?
CC(C)N(Cc1nc(COc2ccccc2)no1)Cc1nccn1C	?	5%	-10%	23%	6%
COc1ccc2nc(N/C(N)=N/C(=S)Nc3c(C)cccc3C)nc(C)c2c1	16%	26%	-4%	-6%	?
CC(C)C(c1nnnn1Cc1ccc(F)cc1)N1CCN(C(=O)c2ccco2)CC1 (configuration not stated)	-16%	-3%	1%	-7%	7%

High-throughput results as filed in PubChem BioAssay.
